From PubChem
CYP2C19 act: activators of human cytochrome P450 2C19 | 96,000 tested, under 10 active | recombinant CYP2C19, luciferin-H EGE luminescence; hits give high values; 0 = fully inhibited enzyme, 1 = untreated enzyme | P33261 | AID 1025 | activation factor at 5 µM;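 active means activation factor of at least 2 at 5 µM in the primary screen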;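 further: 0 = wells with 2.5 mM tranylcypromine and 1 = vehicle-only wells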
sEH activator: increases human soluble epoxide hydrolase activity | purified human sEH enzymatic activity, activator screen | AID 717 | actives 0.04% (n = 91,000) | activation, % at 2 µM | P34913; in the data active means activation above about 37%
CYP2C19 inhib: inhibitors of human CYP2C19. P33261. CYP2C19 Supersomes, luciferin-H EGE luminescence, 30 min. inhibition, % at 5 µM. actives 21% (n = 96,000). AID 778;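 active means CYP2C19 inhibition above a set limit at 5 µM in the primary screen, cut at about 50% in these data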;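 further: plate controls were negative control wells for no effect and 2.5 mM tranylcypromine positive control for full effect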
sEH inh: blocks human soluble epoxide hydrolase activity. recombinant human sEH enzymatic activity assay. inhibition, % at 2 µM. actives 0.34% (n = 91,000). AID 707; in the data active means inhibition above about 80%
CYP2C9 inh: human CYP2C9 inhibition; P11712; CYP2C9 Supersomes, luciferin-H conversion, luminescence; inhibition, % at 5 µM; actives 20% (n = 96,000);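 active means blocking of liver enzyme CYP2C9 beyond about 50% at 5 µM, limit read from the data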
Target sequence (P11712 whole entry, looked up): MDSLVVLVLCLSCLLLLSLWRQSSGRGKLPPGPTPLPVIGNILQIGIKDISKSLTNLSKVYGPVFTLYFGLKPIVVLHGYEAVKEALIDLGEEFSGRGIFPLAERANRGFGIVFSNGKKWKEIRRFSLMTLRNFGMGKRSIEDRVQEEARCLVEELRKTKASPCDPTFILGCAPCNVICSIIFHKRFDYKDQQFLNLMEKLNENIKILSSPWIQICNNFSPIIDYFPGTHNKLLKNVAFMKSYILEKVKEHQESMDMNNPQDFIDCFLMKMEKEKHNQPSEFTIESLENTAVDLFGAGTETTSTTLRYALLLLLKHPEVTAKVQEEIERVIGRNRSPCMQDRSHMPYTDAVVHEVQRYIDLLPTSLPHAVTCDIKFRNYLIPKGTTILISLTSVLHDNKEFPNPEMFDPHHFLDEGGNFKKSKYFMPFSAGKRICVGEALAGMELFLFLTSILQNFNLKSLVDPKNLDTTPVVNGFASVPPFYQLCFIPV
CYP2C9 act: increases human cytochrome P450 2C9 activity. AID 1024. recombinant CYP2C9, luciferin-H conversion, luminescence; hits give high values; factor 1 = untreated enzyme, 0 = blocked. actives 1.4% (n = 96,000). activation factor at 5 µM. P11712;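 active means activation factor of 2 or more for CYP2C9 at a 5 µM dose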;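 further: 0 = sulfaphenazole-blocked wells and 1 = vehicle-only wells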
* marks the source's active call; other numbers are inactive results; . = no result shown. Rows were chosen to be rich in hits. Some 27% of all compounds tested hit in one or more screens of this group.

SMILES	CYP2C19 act	sEH activator	CYP2C19 inhib	sEH inh	CYP2C9 inh	CYP2C9 act
CS(=O)(=O)N(CCc1ccccc1)CC(=O)N1CCCCC1	0.9	3.5	7.0	-9.3	-10.0	1.1
Cc1nc2c(C#N)c(C)[nH]n2c(=O)c1Cc1ccccc1	1.1	-3.7	-9.0	3.4	62.8*	0.4
COc1ccccc1CN(Cc1nc2ccccc2c(=O)[nH]1)S(=O)(=O)c1ccc(C)cc1	0.3	-10.5	69.5*	11.0	74.2*	0.3
CC(CCc1ccccc1)NC(=O)CSc1nc(N)cc(N)n1 (centres undefined)	0.4	-2.8	56.3*	2.0	22.3	0.8
COc1ccc(OC)c(N(CC(=O)Nc2cccnc2)S(=O)(=O)c2ccc(C)cc2)c1	0	4.5	95.1*	-3.5	94.0*	0.1
O=C(O)c1nc(N2CCCC2)ncc1Cl	1	7.3	0.9	-4.0	5.9	0.9
Cc1nn(Cc2ccccc2)c(Cl)c1C(=O)OCc1nnc(-c2ccc(Cl)cc2)o1	0.6	.	39.8	.	61.6*	0.4
CC1(C)CC(=O)C2=C(C1)Nc1[nH]c(=S)[nH]c(=O)c1C2c1ccccc1 (centres undefined)	1	2.4	1.9	-2.6	34.7	0.7
CCN(CCCNC(=O)c1cn(CC)c2ccc(S(=O)(=O)N(C)C)cc2c1=O)c1cccc(C)c1	0.6	-14.6	41.9	10.8	76.8*	0.2
CCOC(=O)CSc1nc2ccccc2c(=O)n1NC(=O)c1ccccc1	1	5.2	2.5	-4.6	67.0*	0.3
Cc1cccc(C(=O)Oc2ccccc2-c2nnco2)c1	1	8.4	2.0	-7.4	-15.0	1.1
O=C(/C=C/c1ccc(Cl)cc1Cl)NCc1ccncc1	0.2	-53.6	80.8*	53.1	75.6*	0.2
CC(C)CNc1nc2c(c(=O)n(C)c(=O)n2C)n1Cc1cccc(Br)c1	0.6	2.1	35.3	0.4	29.5	0.7
COc1ccc(Cc2nnc(NC(=O)c3ccco3)s2)cc1	0.6	-0.7	36.7	4.0	65.0*	0.3
COC(=O)c1ccc(NC(=O)CCn2cccc2)cc1	0.8	-1.4	22.0	5.3	41.2	0.6
Cc1nc2ccc(C(=O)N3CCN(c4ccccn4)CC3)cc2s1	0.9	-3.1	8.4	3.2	7.1	0.9
N#C/C(=C\c1ccc(N2CCOCC2)o1)c1nc2ccccc2[nH]1	0.9	-26.1	8.8	28.2	-29.2	1.3
O=C(CSc1nc(Nc2ccccc2)nc(N2CCOCC2)n1)N1CCCC1	1	3.5	3.5	-5.7	24.7	0.8
CCOC(=O)c1c(-c2cccs2)csc1NC(=O)CCCC(=O)O	1	1.2	0.9	0.5	40.0	0.6
CN1CCN(C(=O)c2cc3c(C(F)(F)F)nn(C)c3s2)CC1	1	11.4	-3.2	-13.7	-19.6	1.2
COc1cccc(/C=N/n2cncn2)c1OCC#N	0.2	.	77.6*	.	25.4	0.7
Cc1ccccc1NC(=O)CSc1nc2cc3c(cc2cc1C)CCC3	0.9	-1.5	8.4	-1.2	51.6*	0.5
O=C(NCc1ccc2c(c1)OCO2)C1CC(=O)N(C2CCCCCC2)C1 (centres undefined)	0.9	.	8.7	.	9.7	0.9
CN(c1ccc(C(=O)N2CCOCC2)cc1[N+](=O)[O-])C1CCCCC1	1	-2.2	0.2	4.8	-2.2	1
O=C(/C=C/c1cccc(Cl)c1)Nc1ccncc1	0	8.4	99.0*	-8.8	98.7*	0
SMILES	CYP2C19 act	sEH activator	CYP2C19 inhib	sEH inh	CYP2C9 inh	CYP2C9 act
O=c1cc(N2CCCCC2)c(-c2ccccc2)nn1Cc1c(Cl)cccc1Cl	0.7	-5.8	26.8	11.1	44.7	0.6
COc1cc(N=c2ssnc2Cl)cc(OC)c1OC	1	-5.1	-4.1	3.7	88.7*	0.1
CCn1nc(NS(=O)(=O)c2ccccc2)c2cc3cccc(C)c3nc21	0.9	16.7	9.0	-13.5	78.8*	0.2
O=C1CSC(c2ccc(F)cc2)N1c1nnc(C23CC4CC(CC(C4)C2)C3)s1 (centres undefined)	0.6	-0.5	40.8	2.0	42.5	0.6
C=CCC(CC=C)(NC(=O)c1ccccc1C)c1ccccc1	0.5	4.3	50.8*	-6.4	23.3	0.8
O=C(OC(C(=O)NCc1ccc2c(c1)OCO2)c1ccccc1F)c1ccco1 (centres undefined)	0.5	3.2	45.8	-6.5	67.3*	0.3
O=C(Cc1ncc(C(F)(F)F)cc1Cl)N1CCN(c2ccccn2)CC1	0.8	4.4	17.8	-5.7	-18.4	1.2
Cc1cc(C)nc(N2CCCC(C(=O)Nc3cc(F)ccc3C)C2)n1 (centres undefined)	0.4	-10.2	64.7*	7.5	-25.8	1.3
CN(C(=O)c1cccc(C#N)c1)c1nnc(-c2ccncc2)s1	0.1	5.2	93.3*	-4.8	70.3*	0.3
CCN(CC)S(=O)(=O)c1ccc(-c2nnc(SCc3nnc(-c4ccccc4)o3)o2)cc1	0.5	.	46.2	.	15.1	0.8
COC(=O)c1cccc(NC(=O)CN2CCN(Cc3ccccc3)CC2)c1	0.5	-9.6	50.9*	11.9	64.3*	0.4
Oc1ccccc1C(=S)N1CCCCC1	0.2	.	78.2*	.	17.9	0.8
O=C(NCCCCCNC(=O)c1cccnc1)c1cccnc1	1	-0.5	1.0	-1.9	13.9	0.9
O=C(CSc1nc(Cc2ccccc2)nc2ccccc12)c1ccc2c(c1)OCCO2	0.9	.	7.5	.	88.7*	0.1
COc1cccc(N(CC(=O)N2CCN(C)CC2)S(=O)(=O)c2ccc(C)cc2)c1	1.1	-12.2	-8.1	13.3	-1.6	1
CCc1cc2cc(C(=O)Nc3ccc(C)cc3)sc2s1	.	-8.8	.	9.9	.	.
O=C(CN1C(=O)c2ccccc2S1(=O)=O)Nc1ccccc1	0.5	4.4	49.1	-4.7	18.1	0.8
COc1ccc(C(c2c(O)cc(C)oc2=O)c2c(O)cc(C)oc2=O)cc1	0.9	7.3	7.0	-4.4	34.8	0.7
CCN1C2=C(C(=O)CCC2)C(c2ccc(O)cc2)C2=C1CCCC2=O	1.1	-0.8	-7.3	4.2	-3.7	1
Cc1ccc(-c2noc(C3CCCN(C(=O)c4ccc(F)cc4F)C3)n2)cc1 (centres undefined)	0.8	0.1	22.3	-2.0	39.4	0.6
O=C(CCSc1nnc2ccc3ccccc3n12)Nc1ccc(F)cc1	0.7	-2.0	31.2	-1.5	-113.1	2.1*
Cn1c(SCC2CCCO2)nnc1-c1ccncc1 (centres undefined)	0.3	17.6	66.0*	-19.2	-6.9	1.1
CC(=O)c1cc2c(cc1NC(=O)CN1CCN(c3ccc(F)cc3)CC1)OCO2	1	0.4	-0.2	3.1	40.5	0.6
Cc1cc(OC(=O)c2ccc(S(=O)(=O)N(C)C)cc2)cc(=O)o1	1	-11.7	4.4	10.6	-3.5	1
O=C(COc1ccccc1)NC(Cc1c[nH]c2ccccc12)C(=O)O (centres undefined)	0.7	-11.1	25.5	9.9	30.9	0.7
